Most compounds without a hit are left out; they make up all but 6.1% or so of the library.
ALOX15 inhib: qHTS Assay for Inhibitors of 15-hLO (15-human lipoxygenase). Polyunsaturated fatty acid lipoxygenase ALOX15 (Homo sapiens), P16050. purified 15hLO-1, xylenol orange hydroperoxide absorbance. Potency, µM (top dose mostly 57.1 µM), for the others: at the top dose activity change, negative = inhibition, hits mostly inhibitors. actives 1.4% (n = 74,000); note: nearly all actives have a fitted effect of over 55% in size
Target sequence (P16050 whole entry, looked up): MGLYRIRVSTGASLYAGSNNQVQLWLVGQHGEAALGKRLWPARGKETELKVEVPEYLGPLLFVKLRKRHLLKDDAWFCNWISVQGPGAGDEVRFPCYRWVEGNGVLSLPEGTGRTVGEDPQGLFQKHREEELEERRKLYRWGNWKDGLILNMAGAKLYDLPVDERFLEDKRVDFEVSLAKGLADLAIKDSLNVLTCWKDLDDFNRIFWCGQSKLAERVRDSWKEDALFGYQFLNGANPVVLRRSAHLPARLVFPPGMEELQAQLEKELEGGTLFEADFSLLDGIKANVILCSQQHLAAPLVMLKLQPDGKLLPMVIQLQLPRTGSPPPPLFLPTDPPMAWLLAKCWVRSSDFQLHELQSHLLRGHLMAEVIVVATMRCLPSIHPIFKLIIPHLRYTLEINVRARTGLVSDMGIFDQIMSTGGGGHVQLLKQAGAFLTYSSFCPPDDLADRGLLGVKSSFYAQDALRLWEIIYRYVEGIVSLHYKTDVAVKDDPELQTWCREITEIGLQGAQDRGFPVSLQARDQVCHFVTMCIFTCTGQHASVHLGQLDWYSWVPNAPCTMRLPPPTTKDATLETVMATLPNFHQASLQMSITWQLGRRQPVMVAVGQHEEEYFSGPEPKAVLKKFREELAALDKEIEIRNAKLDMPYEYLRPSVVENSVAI
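Hydroperoxide formed from arachidonic acid (50 uM) by purified human 15hLO-1 (40 nM) oxidizes ferrous iron, and the ferric-xylenol orange complex is read at 573 versus 405 nm. Compounds were preincubated 15 min; reaction ran 6 min at room temperature.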
Hsp90 Hop PPI: qHTS Assay for Disrupters of an Hsp90 Co-Chaperone Interaction. Hsp90 C-terminal peptide / TPR2A (Hop) interaction, human. AlphaScreen TPR2A-His6 binding biotin-Hsp90 C-terminal peptide. Potency, µM (titrated, usually from 57 µM), for the others: at the highest dose activity change, negative = inhibition. actives 0.44% (n = 71,000). AID 595, 2007; active = well fitted curve in either direction with a large enough effect; inconclusive = small, poorly fitted or top-dose-only effect, or another doubt
ERK AVP block: qHTS Assay for Inhibitors of the ERK Signaling Pathway using a Homogeneous Screening Assay. HEK293-V1b, vasopressin-stimulated pERK AlphaScreen. Potency, µM (series often up to 57.5 µM), inactives show top-dose activity, negative = inhibition, actives largely listed as inhibitors. actives 0.99% (n = 72,000). AID 995, 2007; note: nearly all actives have a fitted effect of over 55% in size
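HEK293 cells stably expressing V1b receptor, preincubated 30 min at 37 °C with compound, then stimulated 5 min with 25 nM vasopressin. Phospho-ERK by AlphaScreen SureFire after 5 h RT; normalized to DMSO and vasopressin; AC50 by Hill fit.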
FLuc inh: qHTS Assay for Inhibitors of Firefly Luciferase | Luciferin 4-monooxygenase (Photinus pyralis), P08659 | purified firefly luciferase, luminescence, 8 min | Potency, µM (highest dose often 57.1 µM), for the others: at the highest dose activity change, negative = inhibition, usual class: inhibitors | actives 2.2% (n = 72,000) | AID 411, 2009; note: nearly all actives have a fitted effect of over 40% in size
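Substrate buffer containing 10 uM ATP (pH 7.2 imidazole, Mg2+, KCl, detergent, BSA) is dispensed, compound pinned in, then luciferase/luciferin detector mix added. After 8 min at ambient temperature, light output is measured.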
Tau filament bind: qHTS Assay for Tau Filament Binding. recombinant tau filaments, thioflavin S fluorescence, 15 h; filaments grown with octadecylsulfate alongside compound. actives 2% (n = 71,000). Potency, µM (doses to about 57.1 µM), without a hit: at the highest dose activity change, negative = inhibition. Microtubule-associated protein tau (Homo sapiens), P10636;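 note: actives lower thioflavin S fluorescence by blocking filaments or displacing dye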
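Thioflavine S fluorescence (ex 450, em 510 nm) reports filaments formed from 1 uM human tau plus 30 uM ODS over 15 h at 37 C (10 mM HEPES pH 7.4, 100 mM NaCl, 5 mM DTT); compounds displacing dye or blocking filaments lower signal.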
PK Bst: Pyruvate Kinase; Potency, µM; actives 1.2% (n = 51,000); AID 361, 2006; purified pyruvate kinase, luminescence ATP production; ribose 5-phosphate activator present at AC10; in the data active = potency below about 11 µM; inconclusive = mostly about 12 µM to 25 µM;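 the screen sought inhibitors and activators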;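 note: scaled between full activation by ribose 5 phosphate and full inhibition by luteolin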
Numbers without * were called inactive; [ ] = remark or other dose. Unless noted, calls come from the whole dose curve; as a rule, active = well fitted curve in the direction sought with a large enough effect; inconclusive = small, poorly fitted or top-dose-only effect, or another doubt; inactive = no such curve, though single readings can be large; an effect the other way counts as inactive or inconclusive. Unless noted, % is set by controls: 0 for no effect and ±100 for the full control effect; potency is the fitted concentration of half-maximal effect.

What do the screens show for `CN1CCN(CC(=O)Nc2cccc3ccccc23)CC1`?
ALOX15 inhib: 1.2%[11.4 µM]; Hsp90 Hop PPI: 0.4%[11 µM]; ERK AVP block: 13.7%[11.5 µM]; FLuc inh: 3.8%[11.4 µM]; Tau filament bind: 14.0%[11.4 µM]

How did C#C[C@H](N)CCC(=O)O do in these assays?
ALOX15 inhib: 2.8%; Hsp90 Hop PPI: -4.9%; ERK AVP block: 15.7%; FLuc inh: 0.2%; Tau filament bind: 2.0%

What do the screens show for `CO[C@@H]1/C=C\O[C@]2(C)Oc3c(C)c(O)c4c(O)c(cc(O)c4c3C2=O)NC(=O)/C(C)=C\C=C/[C@H](C)[C@@H](O)[C@H](C)[C@H](O)[C@H](C)[C@H](OC(C)=O)[C@@H]1C`?
ALOX15 inhib: -16.8%[11.4 µM]; Hsp90 Hop PPI: -5.6%[11 µM]; ERK AVP block: -12.3%[11.5 µM]; FLuc inh: 0.1%[11.4 µM]; Tau filament bind: -6.8%[11.4 µM]

What do the screens show for `CC1CCCCN1c1nc(-c2ccncc2)nc2ccccc12` (stereo not given)?
ALOX15 inhib: inconclusive; Hsp90 Hop PPI: 5.0%; ERK AVP block: 31.6µM*; FLuc inh: 0.8%; Tau filament bind: 20.1%; PK Bst: >11.4

What do the screens show for `CC(Cc1ccccc1)C(=O)NCC1CC1` (stereo not given)?
ALOX15 inhib: 16.7%; Hsp90 Hop PPI: -3.5%; ERK AVP block: -4.8%; Tau filament bind: -16.6%

How did CCOC(=O)c1cc(-c2ccco2)nc2c1c(C)nn2CCC#N do in these assays?
ALOX15 inhib: inconclusive; Hsp90 Hop PPI: -10.9%; ERK AVP block: 14.3%; FLuc inh: -1.7%; Tau filament bind: 15.8µM*; PK Bst: >57

What do the screens show for `Cc1ccc(-c2cc(C(=O)N3CCOCC3)c3ccccc3n2)cc1`?
ALOX15 inhib: 3.5%; Hsp90 Hop PPI: -1.9%; ERK AVP block: -24.3%; FLuc inh: 12.6µM*; Tau filament bind: -2.9%; PK Bst: inactive

How did CCN(CC)c1ccc(-c2nc3cnccc3n2C)cc1 do in these assays?
ALOX15 inhib: 15.1%; Hsp90 Hop PPI: -2.9%; ERK AVP block: 4.2%; FLuc inh: 10µM*; Tau filament bind: 13.8%; PK Bst: inactive

What do the screens show for `Cc1ccc(C(=O)Nc2ccc(Cl)cn2)cc1`?
ALOX15 inhib: 2.8%; Hsp90 Hop PPI: 6.0%; ERK AVP block: 17.5%; FLuc inh: 6.31µM*; Tau filament bind: 7.2%; PK Bst: 9.14*

How did COC(=O)c1ccc(C(NC(=O)OCc2ccccc2)/C(=C/[C@@H](C)C(=O)NCc2cc(C)n(C)n2)c2cccnc2)cc1 (stereo not given in full) do in these assays?
ALOX15 inhib: 3.0%; Hsp90 Hop PPI: 1.4%; ERK AVP block: 7.6%; Tau filament bind: -3.2%

Results for Cc1cnc(CNc2ccnc(-c3cccnc3)n2)cn1 ?
ALOX15 inhib: -16.6%; Hsp90 Hop PPI: -3.6%; ERK AVP block: inconclusive; FLuc inh: -1.9%[2.29 µM]; Tau filament bind: -4.7%

Results for O=C(Oc1ccccc1)c1ccc(-n2cnnn2)cc1 ?
ALOX15 inhib: 5.8%; Hsp90 Hop PPI: 1.6%; ERK AVP block: -7.9%; FLuc inh: 2.2%; Tau filament bind: 3.4%; PK Bst: >57

How did Cc1nc(Nc2ccccc2)c2nc(-c3ccccc3)n(CCCN3CCCCC3C)c2n1 (stereo not given) do in these assays?
ALOX15 inhib: 0.1%; Hsp90 Hop PPI: -3.6%; ERK AVP block: -17.0%; Tau filament bind: 106.2%

How did COc1ccc(NC(=O)N2CCC3(CC2)CCN(C(=O)c2cccc(F)c2)CC3)cc1 do in these assays?
ALOX15 inhib: 11.8%; Hsp90 Hop PPI: -2.0%; ERK AVP block: 3.4%; FLuc inh: 2.3%[11.4 µM]; Tau filament bind: 9.8%

How did COc1ccc(NS(=O)(=O)c2cccc3cccnc23)cc1 do in these assays?
ALOX15 inhib: -9.3%; Hsp90 Hop PPI: -4.4%; ERK AVP block: 21.0%; FLuc inh: -3.0%; Tau filament bind: -11.9%; PK Bst: 2.61*

How did CC[C@H](C)[C@H](N)C1=N[C@H](C(=O)N[C@@H](CC(C)C)C(=O)N[C@@H](CCC(=O)O)C(=O)N[C@@H](C(=O)N[C@H]2CCCCNC(=O)[C@@H](CC(N)=O)NC(=O)[C@@H](CC(=O)O)NC(=O)[C@@H](Cc3cnc[nH]3)NC(=O)[C@@H](Cc3ccccc3)NC(=O)[C@@H]([C@@H](C)CC)NC(=O)[C@@H](CCCN)NC2=O)[C@@H](C)CC)CS1 do in these assays?
ALOX15 inhib: 9.6%[25.6 µM]; Hsp90 Hop PPI: -4.6%[26 µM]; ERK AVP block: 11.7%[25.7 µM]; FLuc inh: 2.9%[25.5 µM]; Tau filament bind: -8.4%[25.6 µM]

What do the screens show for `CCOc1cccc(C(=O)Nc2cccc(-c3nc4ncccc4o3)c2C)c1`?
ALOX15 inhib: 0.2%; Hsp90 Hop PPI: -3.5%; ERK AVP block: 12.6µM*; FLuc inh: -4.3%; Tau filament bind: 25.2%

Results for NC(=O)CSc1nc2sc3c(c2c2ncnn12)CCCC3 ?
ALOX15 inhib: 0.0%; Hsp90 Hop PPI: -4.1%; ERK AVP block: -36.2%; FLuc inh: -1.5%; Tau filament bind: 3.4%; PK Bst: 1.3*

What do the screens show for `O=C(O)CCCSc1nc2ccccc2s1`?
ALOX15 inhib: 4.2%[11.4 µM]; Hsp90 Hop PPI: -2.2%[11 µM]; ERK AVP block: 21.8%[11.5 µM]; FLuc inh: 2.4%[11.4 µM]; Tau filament bind: 3.7%[11.4 µM]

How did Cc1ccc(CNc2ccc(O)cc2)cc1 do in these assays?
ALOX15 inhib: inconclusive; Hsp90 Hop PPI: inconclusive; ERK AVP block: inconclusive; Tau filament bind: 10µM*; PK Bst: >57

What do the screens show for `O=[N+]([O-])c1cc(Cl)cc2c1nc(NCCO)c1ccccc12`?
ALOX15 inhib: -15.3%[11.4 µM]; Hsp90 Hop PPI: -9.4%[11 µM]; ERK AVP block: -6.1%[11.5 µM]; FLuc inh: 2.4%[11.4 µM]; Tau filament bind: 3.98µM*

What do the screens show for `C=C1C(=O)OC2C[C@@]3(C)CCCC(C)C3=CC12` (stereo not given in full)?
ALOX15 inhib: -9.1%; ERK AVP block: 26.4%

What do the screens show for `CC1=CC(C)(C)N2C(=O)C3(C(C#N)=C(N)Oc4cc(O)ccc43)c3cccc1c32` (stereo not given)?
ALOX15 inhib: -20.6%; Hsp90 Hop PPI: -9.5%; ERK AVP block: -24.2%; FLuc inh: 3.6%; Tau filament bind: 3.98µM*; PK Bst: >57

What do the screens show for `CN1CCN(c2ncc3nc(-c4cccc(C#N)c4)c(=O)n(C)c3n2)CC1`?
ALOX15 inhib: -26.8%; Hsp90 Hop PPI: -2.1%; ERK AVP block: -8.8%; FLuc inh: 0.7%[11.4 µM]; Tau filament bind: 52.0%

Results for COCCn1c(=N)c(C(=O)NCCc2ccc(OC)cc2)cc2c(=O)n3cccc(C)c3nc21 ?
ALOX15 inhib: -8.2%; Hsp90 Hop PPI: -1.5%; ERK AVP block: -3.6%; FLuc inh: 0.8%; Tau filament bind: 2µM*; PK Bst: >57

What do the screens show for `CC(=O)c1c(OC(=O)c2ccco2)c2ccccc2n1C`?
ALOX15 inhib: 25.1µM*; Hsp90 Hop PPI: -3.5%; ERK AVP block: 5.2%; FLuc inh: -0.3%; Tau filament bind: 7.5%

How did O=S(=O)(Nc1ccc2c(c1)OCCO2)c1cccc2cccnc12 do in these assays?
ALOX15 inhib: -11.0%; Hsp90 Hop PPI: 1.2%; ERK AVP block: -15.5%; FLuc inh: -0.3%; Tau filament bind: -3.9%; PK Bst: 3.27*

Assay outcomes (PubChem BioAssay)
